Experimental data: PubChem BioAssay (NCATS)
Records with an inconclusive call do not appear. A call without a number means that no potency is given here. Activity calls are given as the source filed them. Calls follow the shape of the dose curve; as a rule, active = well fitted inhibition curve with a large enough effect; inconclusive = small, poorly fitted or top-dose-only effect; inactive = flat fitted curve, though single readings scatter.

biological target: Aldehyde dehydrogenase, mitochondrial (Homo sapiens) (UniProt P05091); experiment: qHTS for Inhibitors of the Aldehyde Dehydrogenase Family (ALDH2) Primary screen (AID 2061308); settings: ALDH2 enzyme inhibition qHTS, 1536-well; series mostly up to 56 µM; also: nearly all actives have a fitted effect of over 55% in size

Compound	Potency
COc1ccc(NC(=O)c2cnn3c(-c4ccccc4)cc(C)nc23)cc1	inactive
COc1cccc(C2=Nn3c(nnc3-c3cccc(OC)c3OC)SC2)c1	inactive
Cc1cc(C)cc(N2CCN(C(=S)Nc3cc(C)cc(C)n3)CC2)c1	inactive
Cc1cc(NS(=O)(=O)c2ccc(NC(=O)CCc3ccc(Cl)c(Cl)c3)cc2)no1	inactive
CC(O)c1ccc(-c2ccc3ncnc(NCCc4cnc[nH]4)c3c2)o1 (stereo not given)	inactive
Cc1cc(-c2nnc3n2CCCCCCC3)c(C)n1-c1ccccc1	inactive
N=c1c2c(ncn1CCN1CCOCC1)Oc1ccc3ccccc3c1C2c1ccccc1 (stereo not given)	inactive
O=C(O)c1ccc2c(c1)C(=O)N([C@H](Cc1c[nH]c3ccccc13)C(=O)O)C2=O	inactive
C=CCc1cccc(CNc2ccc(S(=O)(=O)Nc3nccs3)cc2)c1O	inactive
Cc1ccc(NS(=O)(=O)c2cc3c(cc2NCCO)NC(=O)CC3)cc1C	inactive
Cc1ccc2nc(NC3=NC4(CCCC4)C4=C(CCCC4=O)N3)oc2c1	inactive
Cc1ccc(-c2ccc(=O)n(CC(=O)N(C)C(C)C(C)C)n2)cc1 (stereo not given)	inactive
CC(C)(C)OC(=O)N1CCC(C(=O)Nc2ccc([S+](=O)([O-])Nc3nccs3)cc2)CC1	inactive
Cc1cc(C)nc(NC(=S)N2CCN(c3nc(C)cnc3C)CC2)c1	inactive
Cn1c2cc(Br)sc2c2cnn(Cc3ccccc3F)c(=O)c21	inactive
O=S(=O)(Nc1cccc2cccnc12)c1ccc(Br)cc1	inactive
Cc1ccc(OCCn2c(CCNC(=O)OC(C)(C)C)nc3ccccc32)cc1	inactive
N#CCC(C1CCCC1)n1cc(-c2ncnc3[nH]ccc23)cn1 (stereo not given)	inactive
CCOC(=O)c1nnc(N[S+](=O)([O-])c2ccc(NC(=O)Cc3ccc(Cl)c(Cl)c3)cc2)s1	inactive
COc1ccc(NC(=O)c2cnn3c(C)cc(C)nc23)cc1F	inactive

Compound	Potency
O=C(NCCc1nc2ccccc2n1CCOc1ccc2cccnc2c1)C1CCCCC1	inactive
O=C1CCCC2=C1C1(CCCC1)N=C(Nc1nc3cc(Br)ccc3o1)N2	inactive
Cc1ccc(-c2ccc(=O)n(CC(=O)NCCC3CC3)n2)cc1	inactive
Oc1ccc(CNc2nccc3ccccc23)c2cccnc12	inactive
Cc1cccc(-c2nnc(C)n2CCCn2ccnc2)c1N	inactive
COc1cc(O)c(C(CC(=O)N2CCC(Cc3ccccc3)CC2)c2ccc(C)cc2)c(OC)c1 (stereo not given)	inactive
O=C(Nc1ccc2ccccc2c1)Nc1nnc(-c2ccc(Cl)cc2)s1	inactive
Cc1ccc(N[S+](=O)([O-])c2cc3c(cc2Cl)CCC(=O)N3)cc1Br	inactive
CC(C)CN1CC2=C(C1=O)C(c1ccccc1Cl)N=C(Nc1nc3ccccc3o1)N2 (stereo not given)	inactive
COc1ccc2cc3c(NC(=O)c4ccco4)nn(C)c3nc2c1	inactive
COc1cccc(Cn2ncc3c4sc(SC)cc4n(C)c3c2=O)c1	inactive
NC(=O)C1CCN(c2nc(-c3ccc4c(c3)CCO4)cs2)CC1	inactive
O=[S+]([O-])(Nc1ccc(C2CCNCC2)cc1)c1ccc(NCc2ccc(Br)cc2O)cc1	inactive
Cc1ccc(OCCn2c(CCNC(=O)c3cc([N+](=O)[O-])ccc3[N+](=O)[O-])nc3ccccc32)cc1	inactive
c1nc(N2CCCCC2)c2cc(-c3ccc4c(c3)OCO4)ccc2n1	inactive
COc1ccc(C(=O)Nc2nnc(-c3ccco3)o2)cc1OC	inactive
COc1cc(F)c(S(=O)(=O)N2CCN(S(=O)(=O)c3ccc(NC(C)=O)cc3)CC2)c(F)c1	inactive
O=C(OCC#CCSc1nnc(-c2cccc3ccccc23)o1)c1cc(F)c(F)c(F)c1	inactive
CCC(=O)NC(c1ccc2c(c1)OCO2)c1cc(Cl)c2cccnc2c1O (stereo not given)	inactive
CCOC(=O)c1cnc2ccc(-c3cncc(NS(=O)(=O)c4ccccc4)c3)cn12	inactive
